Data reported in PubChem BioAssay AID687014 (The Scripps Research Institute Molecular Screening Center, 2013).
In all, about 370,000 compounds went through this assay and about 6,800 (1.8%) were called active.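 Rule for the calls: active = activation above a cutoff set at the mean of all screened compounds plus 3 SD (cut at about 10% in these data); inactive = the rest.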 This excerpt belongs to a sample that is enriched for actives.

The compounds below were run on Nuclear hormone receptor DAF-12 (Heterodera glycines), GAL4 fusion (assay: hgDAF-12 GAL4 fusion reporter activation – cell-based, luminescence, HEK293, UAS-luciferase, primary screen (AID 687014;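 note: 0% = DMSO wells and 100% = sodium butyrate wells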)). Details: HEK293 GAL4-hgDAF12 UAS-luciferase reporter, agonist luminescence; at 6.8 µM; hits give high values; normalized to butyrate control.

For Cn1ncc2c(NNC(=O)Cc3cccc4ccccc34)ncnc21, which activation is on record?
Its activation is -0.95% (inactive).

How did the activation turn out when Cc1csc(NC(=O)CSc2nnc(-c3cccnc3)o2)n1 was run?
The activation was 4.01% (inactive).

How did the activation turn out when O=C(COc1ccc(S(=O)(=O)N2CCCC2)cc1[N+](=O)[O-])N1CCCCC1 was run?
Its activation is -0.16% (inactive).

With COc1ccccc1C(=O)CSc1nnc(-c2ccccn2)n1-c1ccccc1 as the compound, how does the activation read?
Its activation is -5.4% (inactive).

For CC(C)C[C@H](NC(=O)C1CC(=O)N(c2ccc3c(c2)OCCO3)C1)C(=O)NC1CCCC1 (some centres undefined), which activation is on record?
Its activation is -2.12% (inactive).

For C=CCn1c(SCC(N)=O)nnc1-c1ccccc1OC, which activation is on record?
Its activation is -1.84% (inactive).

C[C@@H]1COc2cccc(N3CCCC3)c2S(=O)(=O)N1C was tested. Which activation did it give?
The activation was 2.34% (inactive).

How did the activation turn out when O=c1c2c(nc3n1CCCCC3)sc1c(O)cccc12 was run?
Its activation is 12.6% (active).

Which activation does the source give for CC(=O)Nc1ccc(S(=O)(=O)NC2Cc3ccccc3C2)cc1 here?
The activation was -1.12% (inactive).

COc1ccc2cc(C(=O)C3CCCN(C(=O)c4sc(C)nc4C)C3)ccc2c1 (centres undefined) was tested. Which activation did it give?
Its activation is -1.02% (inactive).

Which activation does the source give for Cc1ccc(S(=O)(=O)NCC(=O)Nc2ccc3c(c2)OCCO3)cc1 here?
Its activation is -3.96% (inactive).

For COc1ccc2c(C(C)c3ccc(N)cc3)cn(C)c2c1 (centres undefined), which activation is on record?
Its activation is 0.29% (inactive).

For O=C(CN1CCC(NC(=O)NCc2ccccc2)CC1)Nc1ccc2c(c1)OCCO2, which activation is on record?
Its activation is 1.23% (inactive).

With COC(=O)C[C@H]1C=C[C@@H](NS(=O)(=O)c2ccc(C)cc2)[C@@H](CO)O1 as the compound, how does the activation read?
The activation was 3.19% (inactive).

Cc1cccc(C(=O)Nc2c(-c3ccc(F)cc3)nc3ncccn23)c1 was tested. Which activation did it give?
Its activation is -2.47% (inactive).

For COc1ccc(Nc2ncc(F)c(N3CCOCC3)n2)cc1, which activation is on record?
Its activation is 18.6% (active).

Clc1ccc(-c2cc(-c3ccccn3)on2)c(Cl)c1 was tested. Which activation did it give?
Its activation is 11.2% (active).

Which activation does the source give for O=C(Nc1nnc(-c2ccc(Cl)cc2)o1)c1ccccc1Br here?
The activation was 3.84% (inactive).

Which activation does the source give for O=C(Nc1ccccc1Cl)c1ccc2nsnc2c1 here?
The activation was 12.6% (active).

For Cc1ccc(NC(=S)NNC(=O)CSc2nnc(SCc3ccccc3Cl)s2)cc1, which activation is on record?
Its activation is 2.13% (inactive).

Which activation does the source give for CN(C(N)=NC(=O)/C=C/c1ccccc1)C(C#Cc1ccccc1)Cc1ccccc1 (centres undefined) here?
The activation was 2.81% (inactive).

How did the activation turn out when N#Cc1ccc(OCC(=O)Nc2nc(-c3ccccn3)cs2)cc1 was run?
Its activation is -6.22% (inactive).

Which activation does the source give for COC(=O)c1cc2c(c3c4ccccc4n(S(=O)(=O)c4cccc(C)c4)c13)C(=O)N(Cc1ccccc1)C2 here?
The activation was 0.97% (inactive).

With N#CC1=C(N)N(c2ccc(F)cc2)C(=O)C1 as the compound, how does the activation read?
The activation was -1.83% (inactive).
